Ten molecules from ChEMBL document CHEMBL3988442, “University of Dundee, Small-Polar-MMV Screening Library” (2021) can be followed below.

For some assays here: Measured potencies and affinities stand elsewhere.

Set-up in all cases: scale not given: direction of the effect not stated beside the values
Test [1] deals with Protein translocase subunit SecA (Escherichia coli (strain K12)) (UniProt P10408). Briefly: Assay to Identify E. coli SecA ATPase Inhibitors. In kind it is functional. The conditions noted are these: 30 µM.
Test [2] deals with T1, Ubiquitin-activating enzyme e1, putative (Leishmania donovani (strain BPK282A1)) (UniProt E9BSI1).
T1 sequence (whole entry): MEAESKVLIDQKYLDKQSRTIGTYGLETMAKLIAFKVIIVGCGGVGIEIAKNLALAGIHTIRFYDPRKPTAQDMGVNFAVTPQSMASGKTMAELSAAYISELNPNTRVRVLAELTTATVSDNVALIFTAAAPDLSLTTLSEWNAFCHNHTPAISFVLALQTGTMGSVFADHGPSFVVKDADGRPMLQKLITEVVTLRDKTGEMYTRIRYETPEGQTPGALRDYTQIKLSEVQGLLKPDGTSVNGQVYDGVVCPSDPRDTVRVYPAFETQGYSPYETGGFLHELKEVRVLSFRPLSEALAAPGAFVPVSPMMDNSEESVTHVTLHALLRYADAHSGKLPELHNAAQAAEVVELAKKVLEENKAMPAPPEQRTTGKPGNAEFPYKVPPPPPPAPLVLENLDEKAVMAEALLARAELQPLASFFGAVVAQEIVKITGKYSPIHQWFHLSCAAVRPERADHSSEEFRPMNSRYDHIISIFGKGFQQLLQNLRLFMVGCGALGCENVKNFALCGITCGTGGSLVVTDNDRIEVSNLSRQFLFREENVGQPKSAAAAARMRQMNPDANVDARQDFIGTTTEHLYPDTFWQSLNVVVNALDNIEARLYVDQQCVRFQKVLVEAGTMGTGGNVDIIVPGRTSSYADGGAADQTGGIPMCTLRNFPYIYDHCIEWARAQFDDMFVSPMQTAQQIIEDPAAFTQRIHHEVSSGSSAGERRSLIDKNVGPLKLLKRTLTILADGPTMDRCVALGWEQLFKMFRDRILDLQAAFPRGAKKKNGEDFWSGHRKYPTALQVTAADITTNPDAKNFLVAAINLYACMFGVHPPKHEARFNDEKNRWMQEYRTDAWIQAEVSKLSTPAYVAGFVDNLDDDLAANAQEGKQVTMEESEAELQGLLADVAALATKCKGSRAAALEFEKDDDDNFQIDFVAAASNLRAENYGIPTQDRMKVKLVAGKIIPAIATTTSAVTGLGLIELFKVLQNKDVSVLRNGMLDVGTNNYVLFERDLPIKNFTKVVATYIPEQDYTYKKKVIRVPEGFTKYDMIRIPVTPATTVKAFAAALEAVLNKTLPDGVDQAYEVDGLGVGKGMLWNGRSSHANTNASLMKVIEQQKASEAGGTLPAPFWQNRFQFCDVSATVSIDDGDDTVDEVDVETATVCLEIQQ
Briefly: Leishmania donovani Ubiquitin Activating Enzyme (LdE1). In kind it is functional. Conditions: 30 µM.

Test [3] deals with AMP-activated protein kinase, AMPK (Homo sapiens) (UniProt P54646+O43741+P54619+Q9UGJ0+Q9Y478+Q13131+Q9UGI9). Briefly: AMP-dependent Kinase enzyme assay. An in vitro enzyme assay that detects ADP turnover that is directly proportional to AMPK activity. This uses naive AMPK that is activated during the assay with MK-8722. The class given is functional. The conditions noted are these: 30 µM.

Test [4] deals with Sialic acid-binding Ig-like lectin 9 (Homo sapiens) (UniProt Q9Y336). Briefly: Hs-Siglec9 ALPHAscreen SOP 20170721. Conditions: 10 µM. (In general: Alpha assays give light when donor and acceptor beads are brought close together.)
The test system of a further test is Trypanosoma cruzi. Briefly: Trypanosoma cruzi phosphomannomutase and mannose-1-phosphate guanylyltransferase assay. The conditions noted are these: 10 µM. The class given is functional.
Test [5] addresses T2, Arginase-2, mitochondrial (Homo sapiens) (UniProt P78540).
T2 sequence (whole entry): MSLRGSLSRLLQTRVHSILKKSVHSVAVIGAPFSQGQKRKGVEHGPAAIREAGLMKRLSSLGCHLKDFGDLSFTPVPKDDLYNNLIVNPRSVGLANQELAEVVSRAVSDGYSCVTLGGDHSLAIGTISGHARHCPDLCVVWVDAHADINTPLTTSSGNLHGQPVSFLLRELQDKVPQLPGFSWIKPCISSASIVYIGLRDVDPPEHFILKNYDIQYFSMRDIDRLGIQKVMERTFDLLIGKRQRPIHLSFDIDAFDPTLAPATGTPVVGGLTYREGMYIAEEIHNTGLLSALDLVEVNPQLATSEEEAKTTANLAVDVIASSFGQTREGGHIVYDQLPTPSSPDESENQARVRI
Briefly: in vitro enzyme assay to detect the production of urea directly proportional to the activity of Arginase II. Also: in the data most compounds retested in dose-response had high values. The class given is functional. The conditions noted are these: 33.3 µM.

Test [6] has as its target T3, Proteasome subunit beta (Trypanosoma cruzi) (UniProt O96673).
T3 sequence (whole entry): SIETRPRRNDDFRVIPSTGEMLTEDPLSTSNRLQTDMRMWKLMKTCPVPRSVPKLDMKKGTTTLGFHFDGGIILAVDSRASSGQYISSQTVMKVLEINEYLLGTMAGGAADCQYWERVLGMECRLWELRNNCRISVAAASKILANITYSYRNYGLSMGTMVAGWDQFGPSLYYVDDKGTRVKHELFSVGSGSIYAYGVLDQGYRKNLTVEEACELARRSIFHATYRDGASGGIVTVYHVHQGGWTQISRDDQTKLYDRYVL
The test is described as follows: Trypanosoma cruzi proteasome chymotrypsin-like activity (TcProtChymo) assay. Also: in the data most compounds retested in dose-response had high values. In kind it is functional. Conditions: 9.37 µM.

The next test is filed under the species Homo sapiens. The test is described as follows: To identify inhibition of the IFN signalling (Jak-Stat) pathway via expression of an eGFP reporter gene under the control of an IFN-stimulated response element (ISRE) containing MxA promoter. In kind it is functional. The conditions noted are these: 30 µM.
Test [7] has as its target T4, Tyrosyl-tRNA synthetase, putative (Trypanosoma cruzi (strain CL Brener)) (UniProt Q4DSP6).
T4 sequence (whole entry): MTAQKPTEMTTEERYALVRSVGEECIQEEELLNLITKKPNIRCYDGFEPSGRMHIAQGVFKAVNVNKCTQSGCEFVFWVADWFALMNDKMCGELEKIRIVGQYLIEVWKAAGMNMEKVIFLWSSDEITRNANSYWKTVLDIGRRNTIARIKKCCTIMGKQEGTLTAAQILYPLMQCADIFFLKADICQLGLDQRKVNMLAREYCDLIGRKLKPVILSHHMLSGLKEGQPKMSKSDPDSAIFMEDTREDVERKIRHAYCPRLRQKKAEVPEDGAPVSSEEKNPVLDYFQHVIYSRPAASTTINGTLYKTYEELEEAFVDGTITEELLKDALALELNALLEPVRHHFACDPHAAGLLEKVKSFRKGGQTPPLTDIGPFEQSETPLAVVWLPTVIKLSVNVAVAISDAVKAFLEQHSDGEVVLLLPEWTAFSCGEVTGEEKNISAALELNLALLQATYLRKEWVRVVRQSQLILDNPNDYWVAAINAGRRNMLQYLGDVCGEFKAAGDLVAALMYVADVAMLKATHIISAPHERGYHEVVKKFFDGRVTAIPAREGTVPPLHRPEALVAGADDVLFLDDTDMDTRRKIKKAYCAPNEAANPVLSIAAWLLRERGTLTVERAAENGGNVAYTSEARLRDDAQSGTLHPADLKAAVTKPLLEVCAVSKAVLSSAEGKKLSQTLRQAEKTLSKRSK
The test is described as follows: Trypanosoma cruzi tyrosyl tRNA synthetase (TcYRS) _High Tyrosine SOP. Also: in the data most compounds retested in dose-response had high values. The conditions noted are these: 30 µM. The class given is functional.

For test [8], the target named is T4, Tyrosyl-tRNA synthetase, putative (Trypanosoma cruzi (strain CL Brener)). Briefly: Trypanosoma cruzi tyrosyl tRNA synthetase (TcYRS) SOP. The class given is functional. The conditions noted are these: 30 µM.
Test [9] concerns the target Chromo domain-containing protein 1 (Saccharomyces cerevisiae (strain ATCC 204508 / S288c) (Baker's yeast)) (UniProt P32657). The test is described as follows: ScCHD-1 Enzyme Inhibition Assay. Also: in the data most compounds retested in dose-response had high values. The class given is functional. The conditions noted are these: 30 µM.

Sialic acid-binding Ig-like lectin 9 (Homo sapiens), sequence (Q9Y336 whole entry): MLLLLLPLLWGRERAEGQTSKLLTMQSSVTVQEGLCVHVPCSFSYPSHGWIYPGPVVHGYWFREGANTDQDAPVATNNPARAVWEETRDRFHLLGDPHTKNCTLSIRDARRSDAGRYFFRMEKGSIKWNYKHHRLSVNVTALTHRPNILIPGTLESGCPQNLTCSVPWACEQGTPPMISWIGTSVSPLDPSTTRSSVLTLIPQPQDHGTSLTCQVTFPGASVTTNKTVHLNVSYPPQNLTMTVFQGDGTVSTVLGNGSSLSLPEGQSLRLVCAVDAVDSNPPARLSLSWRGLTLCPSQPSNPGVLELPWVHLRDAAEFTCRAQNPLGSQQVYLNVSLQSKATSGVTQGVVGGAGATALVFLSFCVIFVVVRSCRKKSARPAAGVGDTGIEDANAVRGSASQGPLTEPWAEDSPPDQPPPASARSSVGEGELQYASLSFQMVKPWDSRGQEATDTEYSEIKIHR
Chromo domain-containing protein 1 (Saccharomyces cerevisiae (strain ATCC 204508 / S288c) (Baker's yeast)), sequence (P32657 whole entry, the tested form may be a part): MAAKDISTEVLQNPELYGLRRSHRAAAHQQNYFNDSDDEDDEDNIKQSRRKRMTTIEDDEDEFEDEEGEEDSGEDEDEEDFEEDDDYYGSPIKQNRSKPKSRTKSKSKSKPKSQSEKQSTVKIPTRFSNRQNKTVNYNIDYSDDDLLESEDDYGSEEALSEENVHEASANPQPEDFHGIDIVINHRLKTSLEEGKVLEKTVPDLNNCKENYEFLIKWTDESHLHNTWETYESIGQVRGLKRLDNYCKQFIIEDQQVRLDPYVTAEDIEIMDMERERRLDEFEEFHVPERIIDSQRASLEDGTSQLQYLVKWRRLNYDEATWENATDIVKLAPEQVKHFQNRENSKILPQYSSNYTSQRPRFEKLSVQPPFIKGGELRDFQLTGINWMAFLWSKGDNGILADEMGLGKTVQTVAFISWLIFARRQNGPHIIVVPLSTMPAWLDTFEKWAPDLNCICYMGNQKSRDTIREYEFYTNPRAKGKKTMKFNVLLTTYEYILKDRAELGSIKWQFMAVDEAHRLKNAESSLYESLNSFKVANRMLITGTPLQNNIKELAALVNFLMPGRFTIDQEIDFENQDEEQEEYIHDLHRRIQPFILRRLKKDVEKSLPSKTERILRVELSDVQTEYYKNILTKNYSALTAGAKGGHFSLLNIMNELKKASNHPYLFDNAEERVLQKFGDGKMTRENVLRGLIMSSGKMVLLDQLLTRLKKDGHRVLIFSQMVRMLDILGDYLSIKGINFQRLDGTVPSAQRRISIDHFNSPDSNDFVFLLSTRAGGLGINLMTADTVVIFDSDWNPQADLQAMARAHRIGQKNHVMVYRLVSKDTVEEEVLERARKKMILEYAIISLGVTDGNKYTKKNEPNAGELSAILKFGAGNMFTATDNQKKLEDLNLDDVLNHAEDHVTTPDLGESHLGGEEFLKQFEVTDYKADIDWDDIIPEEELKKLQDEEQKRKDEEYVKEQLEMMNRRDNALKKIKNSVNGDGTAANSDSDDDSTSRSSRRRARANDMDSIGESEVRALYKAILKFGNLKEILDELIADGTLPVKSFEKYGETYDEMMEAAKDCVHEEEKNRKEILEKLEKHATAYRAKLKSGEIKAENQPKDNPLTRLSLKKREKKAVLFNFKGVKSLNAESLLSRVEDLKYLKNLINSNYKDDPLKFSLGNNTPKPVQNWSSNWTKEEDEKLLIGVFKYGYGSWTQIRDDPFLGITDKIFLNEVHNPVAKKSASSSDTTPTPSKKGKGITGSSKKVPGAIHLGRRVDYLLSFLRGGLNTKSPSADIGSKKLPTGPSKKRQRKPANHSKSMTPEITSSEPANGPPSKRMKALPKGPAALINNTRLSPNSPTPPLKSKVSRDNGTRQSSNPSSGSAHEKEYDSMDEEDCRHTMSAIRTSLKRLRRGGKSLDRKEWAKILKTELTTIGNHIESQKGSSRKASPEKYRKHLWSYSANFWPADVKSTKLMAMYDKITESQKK
Protein translocase subunit SecA (Escherichia coli (strain K12)), sequence (P10408 whole entry): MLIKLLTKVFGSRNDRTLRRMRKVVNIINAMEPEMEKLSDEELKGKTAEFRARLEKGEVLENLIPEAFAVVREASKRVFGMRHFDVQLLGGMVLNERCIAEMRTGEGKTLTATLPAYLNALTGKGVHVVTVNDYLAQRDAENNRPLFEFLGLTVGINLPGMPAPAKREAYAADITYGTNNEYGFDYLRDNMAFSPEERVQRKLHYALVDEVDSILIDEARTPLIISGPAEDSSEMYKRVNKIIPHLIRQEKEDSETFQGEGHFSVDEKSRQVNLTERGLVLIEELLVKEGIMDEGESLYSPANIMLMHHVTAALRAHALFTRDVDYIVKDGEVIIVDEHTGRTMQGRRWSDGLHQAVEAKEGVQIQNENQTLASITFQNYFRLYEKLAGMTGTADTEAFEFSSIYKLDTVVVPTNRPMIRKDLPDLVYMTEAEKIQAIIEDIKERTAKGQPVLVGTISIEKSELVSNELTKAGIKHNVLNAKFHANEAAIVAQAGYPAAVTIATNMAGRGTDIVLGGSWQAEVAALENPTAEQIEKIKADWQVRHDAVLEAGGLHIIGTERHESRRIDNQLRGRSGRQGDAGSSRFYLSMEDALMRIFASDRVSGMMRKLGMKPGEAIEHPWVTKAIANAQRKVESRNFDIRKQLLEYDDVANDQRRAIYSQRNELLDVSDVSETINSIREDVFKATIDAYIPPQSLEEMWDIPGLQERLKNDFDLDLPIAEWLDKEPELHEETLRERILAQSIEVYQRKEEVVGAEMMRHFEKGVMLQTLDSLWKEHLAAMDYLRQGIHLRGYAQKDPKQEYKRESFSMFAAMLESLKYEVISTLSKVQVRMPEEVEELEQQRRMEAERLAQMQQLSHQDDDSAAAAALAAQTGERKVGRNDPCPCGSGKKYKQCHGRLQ

For the molecule `Cn1cccc1C1CCCN1C(=O)NCCCn1cccn1` (stereo not given), the Percent Effect in [1] was -1.96%; in test [2], 2.67%; in test [3] it was -3.95%; in test [4] it was -0.718%; in the test on Trypanosoma cruzi, -0.0974%; in [5] it was -2.08%. In addition, the Percent Effect is 6.28% in [6]; 8.34% in the test listed under Homo sapiens; 4.92% in test [7]; 8.64% in [8]; -1.47% in test [9].

For the molecule `Cc1cc(C2CCCN(C(=O)c3cnccn3)C2)ccn1` (stereo not given), the Percent Effect in [1] is 2.59%; in test [2] it was 6.76%; in [3], 5.06%; in [4] it was 0.392%; with Trypanosoma cruzi it was -5.93%; in test [5] it was 0.232%. Further, the Percent Effect in [6] is 8.27%; in the test filed under Homo sapiens it was 12.6%; in test [7] it was 2.15%; in test [8] it was 3.9%; in test [9], 6.76%.

Consider `COC(=O)C(C)(C)NC(=O)C1CC(=O)N(C2CCCC2)C1` (stereo not given), for which the Percent Effect was -0.563% in [1]; 11% in test [2]; -0.48% in test [3]; 5.96% in [4]; 3.17% in the test with Trypanosoma cruzi; -2.79% in test [5]. Further, the Percent Effect is 9.85% in [6]; 26.3% in the test listed under Homo sapiens; 11.5% in test [7]; 25.9% in [8]; -1.54% in [9].

Regarding `Cc1cc(C)n(-c2cncc(NCCNC(=O)C(C)C)n2)n1`, the Percent Effect in test [1] was -6.42%; in test [2], 8.11%; in [3], -5.29%; in test [4], -1.97%; in the test on Trypanosoma cruzi, -3.03%; in test [5], 0.248%. The Percent Effect in test [6] is 10.4%; in the test filed under Homo sapiens, -9.83%; in test [7], 4.3%; in test [8], 6.17%; in test [9] it was -5.51%.

As for `O=C(NCc1ccoc1)NC1CCCN(c2ncccn2)C1` (stereo not given), the Percent Effect is -3.31% in [1]; 7.89% in test [2]; 6.88% in test [3]; 0.569% in test [4]; 4.97% in the test on Trypanosoma cruzi; -8.28% in test [5]. The Percent Effect in test [6] was 15.8%; in the test listed under Homo sapiens, 20.9%; in [7] it was 3.19%; in test [8], 13%; in test [9], -3.64%.

On to `CSC(C)C(=O)N1CCCN(Cc2cnn(C(C)C)c2)CC1` (stereo not given), for which the Percent Effect in [1] was 1.59%; in test [2], 21.6%; in [3], -6.76%; in test [4] it was -4.41%; with Trypanosoma cruzi, -10.3%; in test [5], 2%. Further, the Percent Effect in test [6] was 19.1%; in the test filed under Homo sapiens it was 7.04%; in [7] it was 8.37%; in test [8], 11.1%; in [9] it was -4.54%.

Regarding `OCCn1cc(CN2CCN(CCOc3ccccc3)CC2)cn1`, the Percent Effect is -4.31% in test [1]; 8.11% in [2]; -1.96% in test [3]; 0.413% in test [4]; -4.36% in the test with Trypanosoma cruzi; 1.29% in [5]. The Percent Effect in test [6] is 11.3%; in the test listed under Homo sapiens it was 3.13%; in test [7], 2.97%; in test [8], 3.66%; in test [9], -2.48%.

As for `O=C(NC1(c2nnn(CCO)n2)CCCC1)c1ccccc1`, the Percent Effect is -3.12% in test [1]; 8% in test [2]; -5.64% in test [3]; 17.4% in test [4]; 3.41% in the test with Trypanosoma cruzi; 17.7% in test [5]. The Percent Effect is 1.57% in test [6]; -6.59% in the test filed under Homo sapiens; 6.01% in test [7]; 16.1% in test [8]; -4.4% in [9].

Take `CCc1noc(CNc2ccc(C(=O)N3CCCC(C)C3)cc2C)n1` (stereo not given): the Percent Effect in test [1] is -4.09%; in test [2], 0%; in [3] it was 2.37%; in test [4], 9.47%; in the test with Trypanosoma cruzi it was 1.69%; in test [5], 3.2%. For the same molecule, the Percent Effect in [6] was 3.88%; in the test listed under Homo sapiens it was 9.39%; in test [7] it was 4.85%; in test [8], 2.44%; in test [9], -8.29%.

Turning to `CCC1CCCCCN1C(=O)c1nnc2ccccc2c1N` (stereo not given), the Percent Effect is -4.89% in [1]; 2.63% in test [2]; 3.98% in test [3]; -3.48% in test [4]; -2.82% in the test with Trypanosoma cruzi; 0% in test [5]. Moreover, the Percent Effect in test [6] is 9.11%; in the test filed under Homo sapiens, 7.13%; in test [7], 0%; in test [8], 2.6%; in test [9], -1.43%.
